PubChem BioAssay (Tox21)
Results filed as inconclusive are left out. The source made the active and inactive calls. Unless noted, the call rests on the fitted dose curve.

Tests used:
[1] = qHTS assay to identify small molecule agonists of the vitamin D receptor (VDR) signaling pathway - cell viability counter screen (AID 743224; active means well fitted curve in the direction sought with a large enough effect in the repeat runs; an effect the other way counts as inactive or inconclusive; further: series mostly up to about 63 µM; nearly all actives have a fitted effect of over 50% in size)
Method in brief: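 VDR-bla cells were preincubated 4 h at 37C/5% CO2, then exposed to compounds for 16 h. After the 2 h room-temperature bla FRET read, CellTiter-Glo was added to the same wells and luminescence read after 30 min.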

[2] = qHTS assay to identify small molecule antagonists of the vitamin D receptor (VDR) signaling pathway - cell viability counter screen (AID 743225; active means well fitted curve in the direction sought with a large enough effect in the repeat runs; an effect the other way counts as inactive or inconclusive; further: nearly all actives have a fitted effect of over 50% in size)
Method in brief: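 Same-well multiplex: following 16 h treatment of HEK 293T cells carrying a UAS-driven beta-lactamase reporter with compound and agonist (3 nM final), and a 2 h FRET substrate step, CellTiter-Glo was added and luminescence read after 30 min.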

[3] = qHTS assay to identify small molecule agonists of the NFkB signaling pathway (AID 1159509; active means well fitted curve in the direction sought with a large enough effect in the signal ratio in the repeat runs, not every such curve was filed as active; the % refers to the signal ratio; further: series mostly up to about 61 µM)
Method in brief: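 NFkB-bla ME-180 cells carry a beta-lactamase reporter under an NF-kB response element. They were plated overnight, then exposed to compounds for 5 h at 37 C. Read-out is LiveBLAzer FRET after 1.5 hr at room temperature (405 nm excitation; 460/530 nm emission).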

[4] = qHTS assay to identify small molecule agonists of the NFkB signaling pathway - cell viability counter screen (AID 1159515); further: series mostly up to about 61 µM; nearly all actives have a fitted effect of over 55% in size
Method in brief: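 NFkB-bla ME-180 cells, 2,000/well, were plated overnight at 37 C, 5% CO2, then exposed to compounds in DMSO for 5 hr. After the bla FRET read, CellTiter-Glo was added to the same wells; luminescence was read after 30 min at room temperature.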

[5] = qHTS assay to identify small molecule agonists of the endoplasmic reticulum stress response signaling pathway (AID 1159516; active means well fitted activation curve with a large enough effect in the signal ratio in the repeat runs, not every such curve was filed as active; the % refers to the signal ratio)
Method in brief: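 CellSensor ESRE-bla HeLa cells, carrying a beta-lactamase reporter driven by the ER stress response element, were plated overnight and exposed to compounds for 5 hr at 37 C. Reporter activity was read as FRET substrate fluorescence after 2 hr at room temperature.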

[6] = qHTS assay to identify small molecule agonists of the endoplasmic reticulum stress response signaling pathway - cell viability counter screen (AID 1159517); further: series mostly up to about 61 µM; nearly all actives have a fitted effect of over 50% in size
Method in brief: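 CellTiter-Glo was added to wells already read for beta-lactamase FRET, and luminescence was recorded 30 min later. Cells: ESRE-bla HeLa, 1,500 per well, compound exposure 5 hr at 37 C.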

[7] = qHTS assay to identify small molecule antagonists of the retinoid-related orphan receptor gamma (ROR-gamma) signaling pathway - cell viability counter screen (AID 1159520; active means well fitted curve in the direction sought with a large enough effect in the repeat runs; an effect the other way counts as inactive or inconclusive; further: nearly all actives have a fitted effect of over 50% in size)
Method in brief: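 Tet-on ROR gamma CHO cells (1,000/well) were plated 4 hr, given compounds in DMSO for 2 hr at 37 C, then induced with 1 uM final doxycycline for 16 hr. Viability was read as ATP by CellTiter-Glo luminescence after 30 min.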

[8] = qHTS assay to identify small molecule agonists of the AP-1 signaling pathway - cell viability counter screen (AID 1159525); further: nearly all actives have a fitted effect of over 55% in size
Method in brief: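 ME-180 AP-1-bla, 2500 cells/well, Opti-MEM + 0.5% dialyzed FBS; overnight 37 °C; cpd 15-pt titration, 5 h 37 °C; CellTiter-Glo 30 min RT; luminescence read; normalised to TOAB and DMSO controls.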

[9] = qHTS assay to identify small molecule agonists of the AP-1 signaling pathway (AID 1159526)
[10] = molecular target: Nuclear receptor ROR-gamma (Homo sapiens) (UniProt P51449); assay: qHTS assay to identify small molecule antagonists of the retinoid-related orphan receptor gamma (ROR-gamma) signaling pathway (AID 1159521; active means well fitted curve in the direction sought with a large enough effect in the repeat runs; an effect the other way counts as inactive or inconclusive)
Method in brief: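 Inducible-expression reporter assay: doxycycline (1 uM final) switched on RORγ in CHO cells bearing a ROR response element-luciferase construct, with test compounds present from 2 h beforehand. Decreased luminescence after 16 h defined antagonist activity.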

Measured: Potency

O=C1CCC(C2CCCCC2)CC1
not listed: [10]
inactive: all other assays above

NCCC(O)(P(=O)(O)O)P(=O)(O)O
not listed: [1] | [10]
inactive: all other assays above

FC(F)(F)C(F)(F)C(F)(F)C(F)(F)C(F)(F)C(F)(F)C(F)(F)C(F)(F)Br
not listed: [10]
inactive: all other assays above

CC1(O)CSC(C)(O)CS1 (stereo not drawn)
not listed: [1] | [9] | [10]
inactive: all other assays above

CC(C)(C)c1cccc(O)c1
not listed: [10]
inactive: all other assays above

CC(=O)O[C@H]1CC[C@@]2(C)C(=CC[C@@H]3[C@@H]2CC[C@]2(C)C(C(C)=O)=CC[C@@H]32)C1
not listed: [10]
inactive: all other assays above

CCCCOc1cc(C(=O)NCCN(CC)CC)c2ccccc2n1
not listed: [2] | [9] | [10]
inactive: all other assays above

CC(C)CC(=O)OCc1ccccc1
not listed: [8] | [10]
inactive: all other assays above

Cc1cc2c(s1)Nc1ccccc1N=C2N1CCN(C)CC1
not listed: [8] | [9] | [10]
inactive: all other assays above

CC(C)=CCC[C@](C)(O)[C@@H]1CC=C(C)CC1
not listed: [1] | [9] | [10]
inactive: all other assays above

CC(C)C[C@H](NC(=O)OCC1c2ccccc2-c2ccccc21)C(=O)O
not listed: [5] | [9]
inactive: all other assays above

COC(=O)N[C@H](C(=O)N[C@@H](Cc1ccccc1)[C@@H](O)CN(Cc1ccc(-c2ccccn2)cc1)NC(=O)[C@@H](NC(=O)OC)C(C)(C)C)C(C)(C)C
not listed: [7] | [10]
inactive: all other assays above

CCc1cc(Cl)c(OC)c(C(=O)NC[C@@H]2CCCN2CC)c1O
not listed: [7] | [9]
inactive: all other assays above

NC/C=C/C(=O)O
not listed: [7] | [8]
inactive: all other assays above

O=C1CCN(c2ccccc2)N1
inactive: [3] | [4] | [5] | [6] | [10] | [8]

CCN(CC)CCNC(=O)COc1ccc(Cl)cc1
not listed: [7] | [10]
inactive: all other assays above

CO[C@@]1(NC(=O)CSCC#N)C(=O)N2C(C(=O)O)=C(CSc3nnnn3C)CS[C@@H]21
not listed: [7] | [8]
inactive: all other assays above

CCOC(=O)C1CC(=O)C(=C(O)C2CC2)C(=O)C1 (stereo not drawn)
not listed: [2] | [7] | [8]
inactive: all other assays above

CC1(C)O[C@@H]2C[C@H]3[C@@H]4CCC5=CC(=O)CC[C@]5(C)[C@@]4(F)[C@@H](O)C[C@]3(C)[C@]2(C(=O)CCl)O1
inactive: [1] | [3] | [4] | [5] | [6] | [8]

CCOC(=O)CS
not listed: [2] | [7] | [9]
inactive: all other assays above

CN(C)CC[C@@H](c1ccc(Cl)cc1)c1ccccn1
not listed: [7] | [9]
inactive: all other assays above

CC(=O)Nc1ccc(C)c(Cl)c1
not listed: [7] | [10]
inactive: all other assays above

Cc1c(C(=O)NCCO)[n+](=O)c2ccccc2n1[O-]
inactive: [1] | [3] | [4] | [5] | [6] | [8]

CCOC(=O)C(Br)c1ccccc1 (stereo not drawn)
not listed: [7] | [8]
inactive: all other assays above

CC(C)c1ccccc1
not listed: [1] | [7] | [9]
inactive: all other assays above

NC(=O)Cc1cccc(C(=O)c2ccccc2)c1N
not listed: [2] | [7] | [10]
inactive: all other assays above
